# Data: PubChem BioAssay (NCI)
# About 83,000 compounds went through this panel and 20% of them were active in at least one assay; those are over-represented in the sample as a whole.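 96-well plates, one dose, 48 hours. Percent growth reported; active if below 10.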 Unmarked numbers belong to inactive results. Active and inactive are the calls of the source.
# System: HL-60(TB) leukemia
# Assay: NCI-60 one-dose screen, 48 h (100 = growth as untreated, 0 = no growth, -100 = all killed)
# Conditions: 10 µM unless noted
row,Structure (SMILES),growth
1,c1cnc2[nH]cc(-c3csc(-c4cn(CCCN5CCOCC5)c5ccccc45)n3)c2c1,35.8%
2,Cc1sc2nc(NCCc3c[nH]c4ccc(Cl)cc34)[nH]c(=O)c2c1C,7.05% (active)
3,COc1ccc(Cl)c([N+](=O)[O-])c1,98.6%
4,CN1CCN(c2ccc(NC(=O)c3cncnc3Nc3ccc(OCc4ccccn4)c(Cl)c3)cc2)CC1,-57.9% (active)
5,CS(=O)CC(=N\O)/C(CS(C)=O)=N\O (stereo not given),101%
6,COC(=O)c1cc(-c2cccs2)c(C#N)c(N)c1C#N,108%
7,CCOC(=O)Nc1ccc(-c2nc(-c3cccc(OCCN4CCOCC4)c3)c(-c3ccnc(Br)c3)[nH]2)cc1,-23.2% (active)
8,CCOC(=O)C12CCCC1=CC(=O)CC2 (stereo not given),100%
9,Cn1cnc2c1c(=O)n(CCC(=O)Nc1ccc(F)cc1)c(=O)n2C,113%
10,CN(C)CCNC(=O)n1cc(-c2ccncc2)c(-c2cc(O)cc(Cl)c2)n1,87.1%
11,COc1cc2nc(Cl)nc(Nc3cccc(C(=O)/C=C/c4ccc(Br)cc4)c3)c2cc1OC,77.8%
12,CCCOC(=O)C1c2cc3c(cc2CC(C)C1C(=O)OCCC)OCO3 (stereo not given),111%
13,COc1cc(-c2cc(-c3cc4c([nH]c5ccccc54)c(-c4cc(OC)c(OC)c(OC)c4)n3)cc(-c3ccccc3)n2)cc(OC)c1OC,30.9%
14,COc1ccc(Nc2nnc(-c3ccc(OC)c(OC)c3)o2)cc1,84.2%
15,CC1=C(/C=C/C(C)=C/C=C/C(C)=C/CO)C(C)(C)CCC1,103%
16,COc1ccc(/C=C/C(=O)C(=O)/C=C/c2ccc(OC)c(OC)c2)cc1OC,35.4%
17,CN(C)CCC(=O)Nc1ccc(-n2cc(-c3cccc(NC(=S)Nc4cccc(-c5cn(-c6ccc(NC(=O)CCN(C)C)cc6)nn5)c4)c3)nn2)cc1,94%
18,CCCCCCCNc1nc(C=O)ncc1-c1ccc(C(F)(F)F)cc1,64.4%
19,O=c1c(-c2nc3ccccc3[nH]2)cc2ccccc2n1Cc1cn(Cc2ccc(F)cc2)nn1,0.035% (active)
20,Cc1ccccc1COc1ccc(-c2onc(C)c2-c2ccc(Cl)cc2)cc1,17.7%

row,Structure (SMILES),growth
1,CC1=Nc2cnc(Nc3ccc(OCCN4CCCCC4)cc3)nc2Nc2ccccc21,65.1%
2,CN1CCN(Cc2ccc(NC(=O)c3cnc(F)c(C#Cc4cnc(N)c5ncccc45)c3)cc2C(F)(F)F)CC1,-9.84% (active)
3,N#Cc1ccc(NC(=O)Nc2cccc(C#N)c2)cc1,68.6%
4,O=C(Cn1cc(CN2C(=O)c3ccccc3S2(=O)=O)nn1)Nc1nc2ccccc2s1,113%
5,NC1=NCc2nc3ccccc3c(=O)n2C1,90.9%
6,C[C@@H](c1ccc2c(c1)[nH]c1ccc(Cl)cc12)c1nc2ccccc2[nH]1,91.3%
7,CN1CCN(CC#CCNC(=O)[C@]23CCC(C)(C)C[C@H]2C2=CC[C@@H]4[C@@]5(C)Cc6c([nH]c7ccccc67)C(C)(C)[C@@H]5CC[C@@]4(C)[C@]2(C)CC3)CC1,49.4%
8,O=C1/C(=C/c2ccc(O)cc2)Cc2ccc(Cl)cc21,60.1%
9,COc1ccc(-c2cc(/C=C3\C(=O)Nc4cc(Cl)ccc43)[nH]n2)cc1OC,53%
10,CC(C)c1cc(N=O)cc(C(C)C)c1O,93%
11,Cc1ccc(NC(=O)c2ccc(CN3CC[C@H](N(C)C)C3)c(C(F)(F)F)c2)cc1Nc1nccc(-c2cncnc2)n1,-51.3% (active)
12,CN(C)c1ncnc2c1nnn2C1OC(CO)C(O)C1O (stereo not given),4.4% (active)
13,Cc1onc(-c2ccccc2)c1C(=O)N/N=C/c1cc(Cl)cc(Cl)c1O,15.7%
14,Nc1nccc2c1ccn2-c1ccc(NC(=O)Nc2cccc(C(F)(F)F)c2)cc1,117%
15,COC(=O)c1ccc(NC(=O)CSc2nc3ccccc3c(=O)n2-c2ccccc2)cc1,93.2%
16,CSc1n(Cc2ccc3ccccc3c2)c(C)c[n+]1Cc1ccc2ccccc2c1,-45% (active)
17,CCOC(=O)C1=C(N)Oc2c(sc3c(F)cccc23)C1c1ccc(O)cc1 (stereo not given),18.4%
18,CCOC(=O)/C=C1/SC(=Nc2ccc(C#N)cc2)N(Cc2ccco2)C1=O,-26.6% (active)
19,c1cncc(CNc2ccccc2-c2nnc(Nc3ccc4c(c3)OCCO4)o2)c1,8.71% (active)
20,NC(=O)c1ccccc1NC(=O)c1ccccc1Cl,64.4%
